In PubChem BioAssay AID602144 (Vanderbilt Specialized Chemistry Center, 2011):
Values joined by “and” are separate entries in the source; they are usually repeats but may differ in a detail not shown here. Equal values may be shown once. Values without a mark were called inactive. Active and inactive are the calls of the source. Cut-off read from the data, not from the text of the source: active = remaining activity below about 50%; inactive = the rest.

Target: Phospholipase D1 (Homo sapiens) (UniProt Q13393)
Sequence (Q13393 whole entry, looked up): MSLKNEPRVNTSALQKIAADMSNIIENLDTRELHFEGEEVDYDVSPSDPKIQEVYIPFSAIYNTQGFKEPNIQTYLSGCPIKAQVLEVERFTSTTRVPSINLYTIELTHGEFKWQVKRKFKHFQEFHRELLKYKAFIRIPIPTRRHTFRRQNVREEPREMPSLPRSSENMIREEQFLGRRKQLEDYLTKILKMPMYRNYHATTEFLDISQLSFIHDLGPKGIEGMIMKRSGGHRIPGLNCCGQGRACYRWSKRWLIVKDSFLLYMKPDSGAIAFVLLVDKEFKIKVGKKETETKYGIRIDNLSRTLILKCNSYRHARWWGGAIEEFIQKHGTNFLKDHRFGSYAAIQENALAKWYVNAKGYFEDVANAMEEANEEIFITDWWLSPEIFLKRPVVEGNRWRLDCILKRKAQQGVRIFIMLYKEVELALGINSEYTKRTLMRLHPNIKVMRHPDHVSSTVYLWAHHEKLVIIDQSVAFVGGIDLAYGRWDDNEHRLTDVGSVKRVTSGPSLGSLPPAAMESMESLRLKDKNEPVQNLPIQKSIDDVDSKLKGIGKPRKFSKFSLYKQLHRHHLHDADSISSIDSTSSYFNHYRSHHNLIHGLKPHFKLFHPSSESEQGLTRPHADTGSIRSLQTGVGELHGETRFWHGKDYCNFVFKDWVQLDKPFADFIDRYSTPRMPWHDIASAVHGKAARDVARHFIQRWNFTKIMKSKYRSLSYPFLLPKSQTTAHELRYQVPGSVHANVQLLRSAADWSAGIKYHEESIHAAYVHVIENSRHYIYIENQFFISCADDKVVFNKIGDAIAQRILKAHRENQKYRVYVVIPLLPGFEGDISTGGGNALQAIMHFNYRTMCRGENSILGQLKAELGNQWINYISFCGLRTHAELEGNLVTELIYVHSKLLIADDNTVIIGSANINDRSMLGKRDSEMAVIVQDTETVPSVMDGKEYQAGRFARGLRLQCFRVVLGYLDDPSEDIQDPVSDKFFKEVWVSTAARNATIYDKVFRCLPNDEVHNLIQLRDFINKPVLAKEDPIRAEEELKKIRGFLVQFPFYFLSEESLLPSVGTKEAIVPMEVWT
Sequence (Q13393 whole entry, looked up): as above
Assay: PLD1 inhibitors in cells, Calu-1 cells, single concentration (AID 602144);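 note: tested at 200 nM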
Conditions: cellular PLD1 activity, hits give low values

| SMILES | remaining activity |
| --- | --- |
| Nc1ccc(C(=O)NCCN2CCC(n3c(=O)[nH]c4ccccc43)CC2)cc1OC(F)(F)F | 72.6% |
| C[C@@H](CN1CCC2(CC1)CN(S(C)(=O)=O)c1ccccc12)NC(=O)c1ccc2ccccc2c1 | 119% |
| C[C@@H](CN1CCC(c2nc3ccccc3[nH]2)CC1)NC(=O)c1ccc2ccccc2c1 | 58.7% |
| O=C1c2ccccc2C(=O)N1CCN1CCC(n2c(=O)[nH]c3cc(Cl)ccc32)CC1 | 107% |
| Cc1ccc(C(=O)N[C@@H](C)CN2CCC(n3c(=O)[nH]c4cc(Cl)ccc43)CC2)cc1 | 12.1% (active) |
| O=c1[nH]c2ccccc2n1C1CCN(CCN2CCCC2)CC1 | 112% |
| CS(=O)(=O)N1CC2(CCN(CCNC(=O)c3ccc4ccccc4c3)CC2)c2ccccc21 | 136% |
| C[C@@H](CN1CCC(n2c(=O)[nH]c3ccccc32)CC1)NC(=O)CCc1ccc(F)cc1 | 53.9% |
| CS(=O)(=O)NCCN1CCC(n2c(=O)[nH]c3ccccc32)CC1 | 88% |
| O=C(NCCN1CCC(n2c(=O)[nH]c3ccccc32)CC1)C1C=Cc2ccccc2C1 (centres undefined) | 33% (active) |
| O=C(NCCN1CCC(n2c(=O)[nH]c3ccccc32)CC1)Nc1cccc(F)c1 | 20.1% (active) |
| C[C@@H](NC(=O)NCCN1CCC(n2c(=O)[nH]c3ccccc32)CC1)c1ccccc1 | 131% and 118% |
| Cc1ccc(C(=O)NCCN2CCN(c3ncccn3)CC2)cc1 | 84.2% |
| O=c1[nH]c2ccccc2n1C1CCN(CCNS(=O)(=O)c2ccc(Cl)cc2)CC1 | 137% |
